The results in this text go back to PubChem BioAssay AID2283197 (EPA ToxCast).

Active and inactive are the calls of the source. Rule for the calls: active = hit-call score of the fitted dose curve at least 0.9, where 1 is the maximum; inactive = score below 0.9.

human Protein Kinase D2 (PKD2), PRKD2 (gene 25865), sequence (Q9BZL6 whole entry, looked up): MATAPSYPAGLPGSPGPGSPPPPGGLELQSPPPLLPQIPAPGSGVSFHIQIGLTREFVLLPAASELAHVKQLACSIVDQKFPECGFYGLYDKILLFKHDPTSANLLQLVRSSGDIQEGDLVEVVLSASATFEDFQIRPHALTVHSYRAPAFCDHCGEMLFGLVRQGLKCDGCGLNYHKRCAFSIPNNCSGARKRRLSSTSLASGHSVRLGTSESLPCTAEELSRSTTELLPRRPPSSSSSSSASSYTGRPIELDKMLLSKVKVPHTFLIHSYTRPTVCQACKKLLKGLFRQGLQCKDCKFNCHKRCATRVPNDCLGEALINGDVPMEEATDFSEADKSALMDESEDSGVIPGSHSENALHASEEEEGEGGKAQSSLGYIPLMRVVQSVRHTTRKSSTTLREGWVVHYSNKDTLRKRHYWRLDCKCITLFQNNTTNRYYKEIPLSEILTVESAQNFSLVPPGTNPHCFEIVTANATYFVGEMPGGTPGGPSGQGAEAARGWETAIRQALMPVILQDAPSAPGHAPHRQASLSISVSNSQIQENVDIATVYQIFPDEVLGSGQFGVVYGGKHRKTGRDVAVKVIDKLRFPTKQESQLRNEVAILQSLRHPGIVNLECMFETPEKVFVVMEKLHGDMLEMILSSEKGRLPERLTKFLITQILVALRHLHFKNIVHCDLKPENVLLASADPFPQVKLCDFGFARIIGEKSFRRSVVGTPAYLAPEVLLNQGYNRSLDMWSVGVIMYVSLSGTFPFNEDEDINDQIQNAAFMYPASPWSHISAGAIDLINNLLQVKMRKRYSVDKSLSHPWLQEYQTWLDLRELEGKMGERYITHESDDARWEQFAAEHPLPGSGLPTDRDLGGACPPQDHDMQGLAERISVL

The experiment concerns the target human Protein Kinase D2 (PKD2), PRKD2 (gene 25865) (UniProt Q9BZL6). The experiment in a line: NVS_ENZ_hPKD2: NovaScreen (NVS) Enzymatic Assay for human Protein Kinase D2 (PKD2). The procedure:
NVS_ENZ_hPKD2 is a biochemical, single-readout assay that uses extracted gene-proteins in a cell-free assay. Measurements were taken 1 hour after chemical dosing in a 384-well plate.NVS_ENZ_hPKD2 is one of one assay component(s) measured or calculated from the NVS_ENZ_hPKD2 assay. It is designed to make measurements of enzyme activity, a form of enzyme reporter, as detected with fluorescence intensity signals by Fluorescence and electrophoretic mobility shift technology.Data from the assay component NVS_ENZ_hPKD2 was analyzed into 1 assay endpoint. This assay endpoint, NVS_ENZ_hPKD2, was analyzed in the positive analysis fitting direction relative to DMSO as the negative control and baseline of activity. Using a type of enzyme reporter, loss-of-signal activity can be used to understand changes in the enzymatic activity as they relate to the gene PRKD2. Furthermore, this assay endpoint can be referred to as a primary readout, because this assay has produced multiple assay endpoints where this one serves a enzymatic activity function. To generalize the intended target to other relatable targets, this assay endpoint is annotated to the kinase intended target family, where the subfamily is serine/threonine kinase.
Binding assays used specific radioligands (tritiated, iodinated) with non-radioactive competitive displacement ligands in agonist or antagonist protocols (as indicated) and various reference compounds and inhibitors to titrate specific binding to receptors and transporters. Most enzyme assays (CYPs, kinases, phosphatases, proteases, HDACs) used recombinant protein and specific substrates (fluorescence mostly, some colorimetric and radioactive) and inhibitors, followed by a biochemical separation of substrate and product. All assays for the biochemical HTS were initially run in duplicate at a single concentration (10 uM for CYP450 assays and 25 uM for all others). Assay-chemical combinations meeting a pre-defined threshold (e.g., 30% inhibition and other criteria defined below) were then run in singleton concentration-response format with maximum concentration of 20 uM for CYPs and 50 uM for all others. Each assay was run with positive and negative controls, and concurrent controls on every plate. The follow-up (secondary) screen tested active chemical-pairs in concentration series, as well as a few additional assays not tested in the primary screen, some selected negative inactives, and several cases re-run in the concentration series for confirmatory purposes.
Regarding `O=C(Nc1ccccc1)Nc1cnns1`, the call was inactive.

Consider `Oc1ccc(Cl)cc1Cc1ccccc1`, for which the AC50 is 25 µM (active).

In the case of `COc1ccc(C(c2ccc(OC)cc2)C(Cl)(Cl)Cl)cc1`, the outcome was inactive.

As for `O=C(Nc1ccccc1)Nc1ccnc(Cl)c1`, the molecule was classed as inactive.
